# Experimental data: PubChem BioAssay
# Unmarked numbers belong to inactive results. A call without a number means that no potency is given here. For part of these data: Potency and affinity values are given separately. Activity calls are given as the source filed them. Unless noted, how the calls were made is not given here.
# Tests used:
# [1] = antimalarial activity against Dd2 strain (AID 2302;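 active means growth inhibition above 50% at the single 2 µM test dose, taken to imply half-maximal potency below 2 µM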); conditions: P. falciparum Dd2 in RBCs, LDH growth readout, 72 h; at 2 µM; stronger effect = higher value
# [2] = human hepatoma cell viability loss – ATP luminescence, cytotoxicity control for P. falciparum antimalarial project, primary screen (AID 2303;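 active means inhibition above 50%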); conditions: HepG2 viability, 24-48 h, at 10 µM, stronger effect = higher value
# [3] = biological target: L-lactate dehydrogenase (Plasmodium falciparum (isolate CDC / Honduras)) (UniProt Q27743); assay: PfLDH activity inhibition – cell lysate, 3D7 strain, counter-screen for P. falciparum growth inhibition project (AID 2304); conditions: P. falciparum 3D7 crude extract, LDH APAD/NBT absorbance; at 2 µM; stronger effect = higher value
# Chain of L-lactate dehydrogenase (Plasmodium falciparum (isolate CDC / Honduras)) (Q27743 whole entry, looked up): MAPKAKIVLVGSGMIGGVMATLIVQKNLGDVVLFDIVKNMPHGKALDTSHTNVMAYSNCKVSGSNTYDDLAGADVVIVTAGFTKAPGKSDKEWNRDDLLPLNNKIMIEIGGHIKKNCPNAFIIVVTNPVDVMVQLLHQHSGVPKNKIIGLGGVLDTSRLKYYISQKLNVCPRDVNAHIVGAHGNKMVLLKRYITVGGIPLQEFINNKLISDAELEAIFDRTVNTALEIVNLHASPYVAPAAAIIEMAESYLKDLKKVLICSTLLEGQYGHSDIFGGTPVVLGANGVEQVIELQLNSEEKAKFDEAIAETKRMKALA
# [4] = inhibition of 3D7 malaria parasite growth – strain 3D7 (AID 2306); conditions: P. falciparum 3D7 erythrocytic growth, LDH absorbance, 72 h; at 2 µM; stronger effect = higher value
# [5] = biological target: Calcium-dependent protein kinase 1 (Plasmodium falciparum (isolate 3D7)) (UniProt P62344); assay: PfCDPK1 kinase inhibitors, biochemical, TCAMS library (AID 1159585; cut-off not given, nearly all actives have IC50 up to about 0.98 µM;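 further: inhibitors leave more ATP so luminescence rises with inhibition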); conditions: recombinant PfCDPK1, Kinase-Glo ATP depletion luminescence
# Chain of Calcium-dependent protein kinase 1 (Plasmodium falciparum (isolate 3D7)) (P62344 whole entry, looked up): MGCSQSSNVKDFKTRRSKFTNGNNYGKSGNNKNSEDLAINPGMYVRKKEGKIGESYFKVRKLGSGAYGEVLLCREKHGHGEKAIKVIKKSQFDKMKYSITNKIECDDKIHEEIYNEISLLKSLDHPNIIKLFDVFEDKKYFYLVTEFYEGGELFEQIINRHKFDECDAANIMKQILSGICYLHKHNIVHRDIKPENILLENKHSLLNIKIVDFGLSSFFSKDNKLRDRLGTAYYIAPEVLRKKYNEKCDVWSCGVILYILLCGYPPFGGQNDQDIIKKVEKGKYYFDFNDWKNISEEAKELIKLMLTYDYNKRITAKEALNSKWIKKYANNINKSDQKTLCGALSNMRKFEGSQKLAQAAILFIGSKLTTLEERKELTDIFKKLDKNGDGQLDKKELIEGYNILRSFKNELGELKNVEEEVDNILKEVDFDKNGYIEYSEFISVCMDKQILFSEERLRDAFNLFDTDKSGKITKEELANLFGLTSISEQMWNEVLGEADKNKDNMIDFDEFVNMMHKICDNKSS
# [6] = biological target: Plasmodium falciparum protein kinase 6 (PK6, PF3D7_1337100) (UniProt Q8IDW1); assay: PfPK6 kinase inhibitors, biochemical, TCAMS library (AID 1159586); conditions: recombinant PfPK6, Kinase-Glo ATP depletion luminescence
# Chain of Plasmodium falciparum protein kinase 6 (PK6, PF3D7_1337100) (Q8IDW1 1-305): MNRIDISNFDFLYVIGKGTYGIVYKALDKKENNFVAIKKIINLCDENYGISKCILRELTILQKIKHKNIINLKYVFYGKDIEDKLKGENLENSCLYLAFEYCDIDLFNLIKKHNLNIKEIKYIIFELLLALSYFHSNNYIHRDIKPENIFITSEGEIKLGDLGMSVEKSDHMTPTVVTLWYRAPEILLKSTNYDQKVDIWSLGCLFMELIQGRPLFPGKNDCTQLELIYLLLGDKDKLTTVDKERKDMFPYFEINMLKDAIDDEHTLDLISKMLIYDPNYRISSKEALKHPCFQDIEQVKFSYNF
# [7] = biological target: Protein kinase 7 (PK7), Plasmodium falciparum 3D7 (PF3D7_0213400) (UniProt Q7YTF7); assay: inhibition of Plasmodium PK7 catalytic activity – biochemical, TCAMS antimalarial set, Kinase-Glo luminescence (AID 1159587); conditions: recombinant PfPK7, Kinase-Glo ATP depletion luminescence
# Chain of Protein kinase 7 (PK7), Plasmodium falciparum 3D7 (PF3D7_0213400) (Q7YTF7 1-343): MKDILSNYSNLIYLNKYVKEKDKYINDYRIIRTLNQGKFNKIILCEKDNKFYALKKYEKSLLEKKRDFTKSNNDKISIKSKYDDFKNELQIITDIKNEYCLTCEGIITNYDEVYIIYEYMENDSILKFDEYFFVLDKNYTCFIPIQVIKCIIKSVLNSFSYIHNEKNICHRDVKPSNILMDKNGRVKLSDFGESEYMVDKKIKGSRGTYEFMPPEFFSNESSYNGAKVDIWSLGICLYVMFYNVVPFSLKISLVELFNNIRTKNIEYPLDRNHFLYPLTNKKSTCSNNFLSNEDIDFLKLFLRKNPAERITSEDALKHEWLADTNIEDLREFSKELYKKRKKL
# [8] = biological target: Calcium-dependent protein kinase 4 (Plasmodium falciparum (isolate 3D7)) (UniProt Q8IBS5); assay: PfCDPK4 kinase inhibitors, biochemical, TCAMS library (AID 1159588; cut-off not given, nearly all actives have IC50 up to about 0.91 µM); conditions: recombinant PfCDPK4, Kinase-Glo ATP depletion luminescence
# Chain of Calcium-dependent protein kinase 4 (Plasmodium falciparum (isolate 3D7)) (Q8IBS5 whole entry, looked up): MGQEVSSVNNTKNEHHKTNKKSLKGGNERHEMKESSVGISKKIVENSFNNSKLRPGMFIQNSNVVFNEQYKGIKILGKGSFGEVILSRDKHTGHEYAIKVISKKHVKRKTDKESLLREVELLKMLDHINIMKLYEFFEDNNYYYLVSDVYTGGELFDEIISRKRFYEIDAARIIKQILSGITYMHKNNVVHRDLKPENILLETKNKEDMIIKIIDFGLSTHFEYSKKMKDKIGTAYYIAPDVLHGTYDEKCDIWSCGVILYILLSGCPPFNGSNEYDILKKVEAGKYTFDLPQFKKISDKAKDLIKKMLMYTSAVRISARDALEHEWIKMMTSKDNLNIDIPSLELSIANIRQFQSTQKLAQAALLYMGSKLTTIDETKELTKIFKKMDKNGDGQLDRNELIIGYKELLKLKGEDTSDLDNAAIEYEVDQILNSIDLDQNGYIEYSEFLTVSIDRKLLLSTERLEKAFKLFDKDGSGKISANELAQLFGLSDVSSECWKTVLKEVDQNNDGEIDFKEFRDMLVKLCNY
Structure (SMILES),growth inhibition [1],inhibition [2],inhibition [3],growth inhibition [4],outcome [5],outcome [6],outcome [7],outcome [8]
COC(=O)C(c1ccc(NC(=O)[C@H](CC(C)C)NC(=O)OC(C)(C)C)cc1)c1ccc(NC(=O)[C@H](CC(C)C)NC(=O)OC(C)(C)C)cc1,42%,0%,2%,94% (active),inactive,inactive,inactive,inactive
CC(C)N1CCC(N(Cc2ccc(-c3ccc(C(F)(F)F)cc3)cc2)C(=O)Cn2c(SCc3cccc(F)c3F)cc(=O)c3c2CCC3)CC1,42%,44%,-6%,88% (active),inactive,inactive,inactive,inactive
COc1cccc(CCc2cccc(CNC(C)=O)c2)c1,-2%,2%,-2%,88% (active),inactive,inactive,inactive,inactive
CCCc1ccc(S(=O)(=O)NC2CCN(c3ccnc(Nc4ccc(F)cc4)n3)C2)cc1 (configuration not stated),56% (active),40%,-6%,95% (active),inactive,inactive,inactive,inactive
Cc1nc2c(c(C)nn2C(C)(C)C)c(C)c1CCC(=O)Nc1ccc(CN2CCCC2)cc1,5%,1%,0%,89% (active),inactive,inactive,inactive,inactive
FC(F)(F)c1ccc(-c2ccc(CNC3CCN(CCN4CCOCC4)CC3)cc2)cc1,74% (active),44%,0%,103% (active),inactive,inactive,inactive,inactive
Cc1cccc2[nH]c(-c3cccc(-c4ccc(NC(=O)CN5CCOCC5)cc4)c3)nc12,12%,59% (active),4%,94% (active),inactive,inactive,inactive,inactive
O=C(Nc1cccc(CN2CCN(Cc3ccc(O)cc3)CC2)c1)c1cccc(C(F)(F)F)c1,15%,21%,2%,91% (active),inactive,inactive,inactive,inactive
COc1ccc2ncc(F)c([C@H](O)CN3CCC(NCc4ccc5c(c4)NC(=O)CO5)CC3)c2c1,101% (active),16%,-1%,102% (active),inactive,inactive,inactive,inactive
O=C(Nc1ccc(Cl)cc1)Nc1ccc(Cn2ncc(N3CCCNCC3)c(Cl)c2=O)cc1,11%,49%,1%,85% (active),inactive,inactive,inactive,inactive
Cc1cc(C(=O)CN2C(=O)NC3(CCCc4ccccc43)C2=O)c(C)n1Cc1ccc(F)cc1 (configuration not stated),53% (active),4%,2%,92% (active),inactive,inactive,inactive,inactive
Cc1ccc(NC(=O)Nc2ccc(Cl)cc2)cc1-c1cccc(C(=O)Nc2ccc(F)cc2)c1,52% (active),8%,5%,96% (active),inactive,inactive,inactive,inactive
Cc1ccc(-c2ccc3c(c2)C=C(C(=O)NCC2CCN(CC4CCN(C(=O)/C=C/c5ccc(Cl)c(Cl)c5)CC4)CC2)CCC3)cc1,70% (active),96% (active),-7%,99% (active),inactive,inactive,inactive,inactive
CNC(=O)Cc1ccc(C(=O)Nc2cccc(-c3csc(-c4nc5ccccc5[nH]4)c3)c2)cc1,69% (active),36%,4%,95% (active),inactive,inactive,inactive,inactive
O=c1c2ccc(F)cc2sn1-c1ccc(Cl)cc1,11%,8%,-2%,98% (active),inactive,inactive,inactive,inactive
CN1Cc2cc(NC(=O)/C=C/c3ccccc3Cl)ccc2C(C)(C)C1,96% (active),12%,-3%,99% (active),inactive,inactive,inactive,inactive
COc1ccc2nccc(NN=CC=Cc3ccccc3)c2c1,99% (active),11%,-3%,101% (active),inactive,inactive,inactive,inactive
NC1CCN(Cc2cccc(-c3cccc(-c4nc5ccccc5[nH]4)c3)c2)C1 (configuration not stated),-2%,14%,-3%,100% (active),inactive,inactive,inactive,inactive
Cc1[nH]c(C)c(-c2ccc(Oc3ccc(Cl)cc3Cl)cc2)c(=O)c1Br,94% (active),3%,-5%,98% (active),inactive,inactive,inactive,inactive
O=C(c1cccs1)N1N=C(c2cccs2)CC1c1cccc([N+](=O)[O-])c1 (configuration not stated),27%,5%,-10%,95% (active),inactive,inactive,inactive,inactive

Structure (SMILES),growth inhibition [1],inhibition [2],inhibition [3],growth inhibition [4],outcome [5],outcome [6],outcome [7],outcome [8]
O=S(=O)(NCCN1CCCC1)c1ccc(-c2ccc(CNCc3ccccc3)cc2)cc1,28%,47%,5%,99% (active),inactive,inactive,inactive,inactive
CS(=O)(=O)c1cccc(-c2cnc3[nH]cc(-c4ccc(CCC(=O)O)cc4)c3c2)c1,99% (active),1%,-6%,97% (active),inactive,inactive,inactive,inactive
Cc1cc(N2CCC(C)CC2)nc2cc(O)ccc12,41%,31%,-1%,89% (active),inactive,inactive,inactive,inactive
COc1ccc(NC(=O)Nc2ccc(C)c(-c3ccc(C(=O)Nc4ccncc4)cc3)c2)cc1,50% (active),39%,4%,99% (active),inactive,inactive,inactive,inactive
COc1ccc(CC(=O)NC(CCCN2CCC3(CC2)OCc2ccccc23)c2ccc(Cl)c(Cl)c2)cc1 (configuration not stated),53% (active),40%,5%,83% (active),inactive,inactive,inactive,inactive
Cc1cc(N2CCCC2)nc(Nc2ccc(NC(=O)c3ccccc3F)cc2)n1,44%,36%,-3%,98% (active),inactive,inactive,inactive,inactive
CCOC(=O)c1ccc(NC(=O)Nc2ccc(Cn3ncc(N4CCCNCC4)c(Cl)c3=O)cc2)cc1,58% (active),2%,2%,88% (active),inactive,inactive,inactive,inactive
O=C(Nc1ccc(Cl)cc1)c1ccc(CN2CCCN(Cc3ccsc3)CC2)cc1,1%,48%,4%,88% (active),inactive,inactive,inactive,inactive
CCN(CCCN1CCCCC1)c1cc(C)nc(Nc2ccc(C)c(F)c2)n1,92% (active),20%,-5%,102% (active),inactive,inactive,inactive,inactive
CCCOc1cc(Cc2cnc(N)nc2N)cc(OC)c1OC,1%,21%,8%,85% (active),inactive,inactive,inactive,inactive
FC(F)(F)c1cccc(CNCC2CCN(CC3CCCCC3)CC2)c1,24%,21%,3%,101% (active),inactive,inactive,inactive,inactive
CCOc1cc(C(=O)NCCc2ccc(Cl)c(Cl)c2)ccc1-c1nc2ccc(Cl)cc2[nH]1,47%,9%,-4%,100% (active),inactive,inactive,inactive,inactive
CCN(c1ccccc1)S(=O)(=O)c1ccc(NC(=O)c2cc(-c3cc(C)ccc3O)n[nH]2)cc1,55% (active),49%,-3%,99% (active),inactive,inactive,inactive,inactive
CCn1c(SCc2ccc(F)cc2)nc2sc3c(c2c1=O)CCN(C)C3,81% (active),2%,3%,95% (active),inactive,inactive,inactive,inactive
CCc1ccccc1OCCCON1C(N)=NC(N)=NC1(C)C,97% (active),77% (active),-2%,95% (active),inactive,inactive,inactive,inactive
Cc1cc(NC(=O)c2cc(Br)ccc2Cl)n(-c2nc(C)c(C)c(=O)[nH]2)n1,83% (active),54% (active),-2%,91% (active),inactive,inactive,inactive,inactive
CN(C(=O)Nc1ccc(C(F)(F)F)cc1)C1CCN(CCCCCNC(=O)/C=C/c2ccc(Cl)c(Cl)c2)CC1,38%,57% (active),-3%,101% (active),inactive,inactive,inactive,inactive
Cc1cc(-c2ccc3c(c2)CC[C@@H](N[C@@H](C)c2ccccc2)C3)cnc1N,7%,3%,-2%,98% (active),inactive,inactive,inactive,inactive
O=C(CNC1=NCCN1)Nc1ccc(NC(=O)Nc2ccc(NC(=O)CNC3=NCCN3)cc2)cc1,75% (active),-5%,-2%,90% (active),inactive,inactive,inactive,inactive
